# Data from PubChem BioAssay (NCATS).
# A number with no mark means an inactive call. Records with an inconclusive call do not appear. Active and inactive are the calls of the source. The call rests on the fitted dose curve; in most records, active means well fitted curve in the direction sought with a large enough effect; inconclusive means small, poorly fitted or top-dose-only effect, or another doubt; inactive means no such curve, though single readings can be large; an effect the other way counts as inactive or inconclusive.
# Tested on: not listed separately
# Test: Cellular Toxicity (caspase-3) N2a (AID 665);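 further: compound exposure lasted 16 h at 37 °C before readout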
# Conditions: N2a cells, luminescence, normalized: DMSO 0%, 10 µM staurosporine 100%; series mostly up to 92.2 µM; caspase-3 activation: at the top concentration
# Procedure, shortened: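 Mouse N2a neuroblastoma cells (1500/well) were treated with compounds for 16 h at 37 °C, then caspase-3/7 activity was read by Caspase-Glo luminescence after 1 h at room temperature. Data were normalized to DMSO and 10 uM staurosporine; AC50 from Hill fits.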
Structure (SMILES),caspase-3 activation,outcome
c1ccc2c(c1)Nc1ccccc1S2,-1.89%,–
Clc1ccc(COC(Cn2ccnc2)c2ccc(Cl)cc2Cl)cc1 (stereo not given),18.8%,–
CNCC(O)c1ccc(O)cc1 (stereo not given),-0.737%,–
Oc1cccc2cccnc12,–,inactive
OCCOc1ccccc1,-5.61%,–
NCC(O)c1ccc(O)cc1 (stereo not given),-2.2%,–
CCOP(=S)(OCC)Oc1cc(C)nc(C(C)C)n1,-1.79%,–
N[C@@H](Cc1ccc(N(CCCl)CCCl)cc1)C(=O)O,7.79%,–
Oc1ccccc1-c1ccccc1,0.936%,–
Oc1ccc(Cl)cc1Cc1ccccc1,2.19%,–
CCCC(C)(COC(N)=O)COC(=O)NC(C)C (stereo not given),0.176%,–

# Tested on: not listed separately
# Test: Cellular Toxicity (caspase-3) NIH 3T3 (AID 666);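 further: 0% = DMSO basal and 100% = 100 µM tamoxifen stimulation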
# Conditions: NIH 3T3 caspase-3 activation, apoptosis/toxicity, 0% DMSO, 100% is 100 µM tamoxifen; series mostly up to 92.2 µM; caspase-3 activation: at the top concentration
# Procedure, shortened: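 Mouse NIH 3T3 fibroblasts (1000 cells/well) were treated with compound for 16 hr at 37°C in complete medium; caspase-3/7 activity was read by Caspase-Glo luminescence. Normalized to DMSO and 100 uM tamoxifen; AC50 from Hill fits.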
Structure (SMILES),caspase-3 activation,outcome
c1ccc2c(c1)Nc1ccccc1S2,-3.92%,–
Clc1ccc(COC(Cn2ccnc2)c2ccc(Cl)cc2Cl)cc1 (stereo not given),2.06%,–
C[C@]12C/C(=C/O)C(=O)C[C@@H]1CC[C@@H]1[C@@H]2CC[C@@]2(C)[C@H]1CC[C@]2(C)O,21.1%,–
CNCC(O)c1ccc(O)cc1 (stereo not given),-2.24%,–
Oc1cccc2cccnc12,–,inactive
OCCOc1ccccc1,-0.527%,–
NCC(O)c1ccc(O)cc1 (stereo not given),-5.81%,–
CCOP(=S)(OCC)Oc1cc(C)nc(C(C)C)n1,3.49%,–
Oc1ccccc1-c1ccccc1,1.54%,–
Oc1ccc(Cl)cc1Cc1ccccc1,-1.08%,–
CCCC(C)(COC(N)=O)COC(=O)NC(C)C (stereo not given),0.641%,–

# Tested on: not listed separately
# Test: Cellular Toxicity (caspase-3) Renal Proximal Tubule (AID 667);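 further: cells exposed to compound for 16 hours at 37 °C before detection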
# Conditions: renal proximal tubule cells; series mostly up to 91.7 µM; caspase-3 activation: at the top concentration
# Procedure, shortened: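 Luminescent caspase 3/7 signal from peptide-aminoluciferin cleavage measures apoptosis in freshly isolated rat kidney proximal tubule cells after 16 h compound exposure. Concentration-response data are normalized to DMSO and 10 uM staurosporine, and AC50 values come from Hill equation fits.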
Structure (SMILES),caspase-3 activation,outcome
c1ccc2c(c1)Nc1ccccc1S2,1.72%,–
Clc1ccc(COC(Cn2ccnc2)c2ccc(Cl)cc2Cl)cc1 (stereo not given),22.6%,–
CNCC(O)c1ccc(O)cc1 (stereo not given),3.61%,–
Oc1cccc2cccnc12,–,inactive
OCCOc1ccccc1,7.61%,–
NCC(O)c1ccc(O)cc1 (stereo not given),0.883%,–
CCOP(=S)(OCC)Oc1cc(C)nc(C(C)C)n1,-4.53%,–
Oc1ccccc1-c1ccccc1,"0.189% [at 91.7 µM, primary cells freshly taken from rat, solvent-only wells 0%, staurosporine 100%]",–
Oc1ccc(Cl)cc1Cc1ccccc1,6.72%,–
CCCC(C)(COC(N)=O)COC(=O)NC(C)C (stereo not given),4.83%,–

# Target: Guanine nucleotide-binding protein G(i) subunit alpha-1 (Homo sapiens) (UniProt P63096)
# Sequence (P63096 whole entry, looked up): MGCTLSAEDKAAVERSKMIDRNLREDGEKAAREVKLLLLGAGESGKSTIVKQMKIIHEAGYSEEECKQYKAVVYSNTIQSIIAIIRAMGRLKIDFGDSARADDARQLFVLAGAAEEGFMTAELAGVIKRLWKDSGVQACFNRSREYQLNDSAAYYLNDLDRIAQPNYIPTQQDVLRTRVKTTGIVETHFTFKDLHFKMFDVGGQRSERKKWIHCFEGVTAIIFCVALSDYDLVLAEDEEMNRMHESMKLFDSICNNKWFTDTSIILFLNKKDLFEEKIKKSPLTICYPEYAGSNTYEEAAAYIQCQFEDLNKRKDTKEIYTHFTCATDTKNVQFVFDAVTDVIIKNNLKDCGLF
# Test: qHTS Assay for Inhibitors of RGS12 GoLoco Motif Activity (Green Fluorophore) (AID 879);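 further: 0% = labeled peptide with Gαi1 and full inhibition = labeled peptide alone without protein; negative values mean loss of peptide binding seen as reduced polarization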
# Conditions: Galphai1/FITC-RGS12 GoLoco peptide, fluorescence polarization; series mostly up to 57.1 µM; activity, negative = inhibition: at the top concentration
# Procedure, shortened: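 Fluorescence polarization assay: 50 nM Gαi1 with 10 nM FITC-labeled RGS12 GoLoco peptide in 10 mM Tris pH 7.5, 150 mM NaCl, 0.1 mM GDP, 0.05% NP40, 10 min at room temperature with compound.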
row,Structure (SMILES),"activity, negative = inhibition"
1,O=c1[nH]c2ccccc2n1C1CCN(CCCC(c2ccc(F)cc2)c2ccc(F)cc2)CC1,-11.4%
2,N[C@@H]1C[C@H]1c1ccccc1,-4.87%
3,CCCN1CCC[C@@H]2Cc3nc(N)ncc3C[C@H]21,-3.76%
4,NCC1(CC(=O)O)CCCCC1,1.86%
5,CNCC(O)c1ccc(O)cc1 (stereo not given),-21.2%
6,Cc1ccc(S(=O)(=O)N[C@@H](CCCCN)C(=O)CCl)cc1,-23.3%
7,Cc1ncc(CNC(=O)N(CCCl)N=O)c(N)n1,-2.75%
8,N#CC(C#N)=Cc1ccc(O)c(O)c1,19.4%
9,Fc1ccc(C(OCCN2CCN(CCCc3ccccc3)CC2)c2ccc(F)cc2)cc1,-16.8%
10,O=c1[nH]c2ccccc2n1CCCN1CCC(n2c(=O)[nH]c3cc(Cl)ccc32)CC1,14.4%
11,Cc1cccc(C)c1NC1=NCCCS1,-6.63%
12,CC(=O)[C@H]1CC[C@H]2[C@@H]3CC[C@H]4C[C@H](O)CC[C@]4(C)[C@H]3C(=O)C[C@]12C,-1.43%
13,CCn1cc(C(=O)O)c(=O)c2ccc(C)nc21,-15.5%
14,Nc1ccncc1,-0.92%
15,CCCC(C)(COC(N)=O)COC(=O)NC(C)C (stereo not given),-5.15%

# Target: Cytochrome P450 2C9 (Homo sapiens) (UniProt P11712)
# Sequence (P11712 whole entry, looked up): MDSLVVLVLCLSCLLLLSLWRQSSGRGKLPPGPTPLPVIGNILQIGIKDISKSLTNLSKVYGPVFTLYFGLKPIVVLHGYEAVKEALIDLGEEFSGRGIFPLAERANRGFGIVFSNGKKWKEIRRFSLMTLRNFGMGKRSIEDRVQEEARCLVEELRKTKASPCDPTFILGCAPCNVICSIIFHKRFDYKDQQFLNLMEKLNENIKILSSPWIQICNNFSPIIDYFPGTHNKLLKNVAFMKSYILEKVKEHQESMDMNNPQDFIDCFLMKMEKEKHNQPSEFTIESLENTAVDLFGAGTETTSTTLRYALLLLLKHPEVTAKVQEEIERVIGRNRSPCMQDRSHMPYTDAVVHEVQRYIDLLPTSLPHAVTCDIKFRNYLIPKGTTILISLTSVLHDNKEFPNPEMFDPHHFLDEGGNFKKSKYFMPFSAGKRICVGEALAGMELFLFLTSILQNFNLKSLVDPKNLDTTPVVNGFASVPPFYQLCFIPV
# Test: qHTS Assay for Inhibitors and Substrates of Cytochrome P450 2C9 (AID 883); further: nearly all actives have a fitted effect of over 60% in size; further: potency means the concentration at half of the fitted maximal effect; on activity change, negative = inhibition: on the % scale 0 is the no-effect control and ±100 the full control effect
# Conditions: recombinant CYP2C9, luciferin-H luminescence, 60 min; series mostly up to 57.1 µM; activity change, negative = inhibition: at the top concentration
# Procedure, shortened: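 Luminescent read-out of deoxyluciferin hydroxylation, normalized to 57uM sulphaphenazole (AC100). Reaction: 10nM enzyme, 100uM Luciferin-H (equal to KM), 25mM KPO4, 10 min compound preincubation, then 60 min with NADPH regeneration, both at 37C.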
Structure (SMILES),"activity change, negative = inhibition",Potency
O=c1[nH]c2ccccc2n1C1CCN(CCCC(c2ccc(F)cc2)c2ccc(F)cc2)CC1,-13.3%,–
NCC1(CC(=O)O)CCCCC1,-17.5%,–
N#CC(C#N)=Cc1ccc(O)c(O)c1,–,7.94 µM (active)

# Target: Cytochrome P450 3A4 (Homo sapiens) (UniProt P08684)
# Sequence (P08684 whole entry, looked up): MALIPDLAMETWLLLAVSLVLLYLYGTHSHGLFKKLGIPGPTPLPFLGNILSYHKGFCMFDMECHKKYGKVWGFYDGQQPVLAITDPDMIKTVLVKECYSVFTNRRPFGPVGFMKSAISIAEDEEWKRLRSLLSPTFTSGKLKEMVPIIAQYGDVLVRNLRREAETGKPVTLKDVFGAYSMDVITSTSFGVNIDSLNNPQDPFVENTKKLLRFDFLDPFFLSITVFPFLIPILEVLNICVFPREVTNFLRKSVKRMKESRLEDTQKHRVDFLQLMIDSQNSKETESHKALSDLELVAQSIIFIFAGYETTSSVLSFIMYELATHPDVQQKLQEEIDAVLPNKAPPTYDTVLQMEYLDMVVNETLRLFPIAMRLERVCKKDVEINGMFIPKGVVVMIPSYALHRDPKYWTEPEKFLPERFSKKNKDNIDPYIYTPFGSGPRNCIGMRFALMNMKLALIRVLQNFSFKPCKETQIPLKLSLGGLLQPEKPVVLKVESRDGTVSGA
# Test: qHTS Assay for Inhibitors and Substrates of Cytochrome P450 3A4 (AID 884); further: on the % scale 0 is the no-effect control and ±100 the full control effect; nearly all actives have a fitted effect of over 50% in size
# Conditions: recombinant CYP3A4, Luciferin-PPXE luminescence; series mostly up to 57.1 µM; activity change, negative = inhibition: at the top concentration
# Procedure, shortened: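 20 nM human CYP3A4 with 25 uM Luciferin-PPXE (at KM) in 200 mM KPO4, preincubated 10 min with compound; NADPH regeneration started a 60 min RT reaction. Luciferin detected by luminescence, normalized to 57 uM ketoconazole as full inhibition.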
Structure (SMILES),"activity change, negative = inhibition",Potency
O=c1[nH]c2ccccc2n1C1CCN(CCCC(c2ccc(F)cc2)c2ccc(F)cc2)CC1,263%,–
NCC1(CC(=O)O)CCCCC1,-3%,–
CNCC(O)c1ccc(O)cc1 (stereo not given),-18.3%,–
Oc1cccc2cccnc12,–,inactive
OCCOc1ccccc1,-19.3%,–
NCC(O)c1ccc(O)cc1 (stereo not given),–,inactive
Oc1ccccc1-c1ccccc1,-10.5%,–

# Target: Cytochrome P450 3A4 (Homo sapiens) (UniProt P08684)
# Test: qHTS Assay for Activators of Cytochrome P450 3A4 (AID 885); further: nearly all actives have a fitted effect of over 65% in size
# Conditions: recombinant CYP3A4, Luciferin-PPXE luminescence, 60 min; series mostly up to 57.1 µM; activity change, positive = activation: at the top concentration
# Procedure, shortened: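 Human CYP3A4 (20 nM) with Luciferin-PPXE at 25 uM (its KM) in 200 mM KPO4; 10 min compound preincubation, then NADPH regeneration and 60 min reaction at RT. Luciferin read by luminescence; normalized to 57 uM ketoconazole full inhibition.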
row,Structure (SMILES),"activity change, positive = activation"
1,Clc1ccc(COC(Cn2ccnc2)c2ccc(Cl)cc2Cl)cc1 (stereo not given),-106%
2,N[C@@H](Cc1ccc(N(CCCl)CCCl)cc1)C(=O)O,-76.5%
3,CCCC(C)(COC(N)=O)COC(=O)NC(C)C (stereo not given),-30%
